# Assay results: the supplement of paper PMC3334620
# Over roughly 33,000 sequences, “E-score (-0.5 to 0.5)” has its median near -0.054; the highest 2% begin near 0.39. The full list was thinned out, with the highest values kept by preference.
# Target: Ylr278c (UniProt Q05854)
# Test: PBM E-score (8-mer binding enrichment) (E-score (-0.5 to 0.5)); higher = stronger / more preferred TF binding
# Conditions: protein concentration: 200 nM; construct: GST-DNA-binding domain
# Method: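 Universal 'all 10-mer' protein binding microarrays (Agilent AMADID 015681) probed with GST-tagged S. cerevisiae TFs (full-length or DBD) made by in vitro transcription/translation (PURExpress), about 100-200 nM. Bound TF was detected with fluorescent anti-GST. Each ungapped 8-mer (which stands for itself and its reverse complement) is scored by the PBM enrichment score (E-score), a modified Wilcoxon-Mann-Whitney statistic from -0.5 to +0.5, computed with the Universal PBM Analysis Suite. Scale: above 0.35 generally sequence-specific binding.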
# UniProt Q05854, sequence (Q05854 whole entry): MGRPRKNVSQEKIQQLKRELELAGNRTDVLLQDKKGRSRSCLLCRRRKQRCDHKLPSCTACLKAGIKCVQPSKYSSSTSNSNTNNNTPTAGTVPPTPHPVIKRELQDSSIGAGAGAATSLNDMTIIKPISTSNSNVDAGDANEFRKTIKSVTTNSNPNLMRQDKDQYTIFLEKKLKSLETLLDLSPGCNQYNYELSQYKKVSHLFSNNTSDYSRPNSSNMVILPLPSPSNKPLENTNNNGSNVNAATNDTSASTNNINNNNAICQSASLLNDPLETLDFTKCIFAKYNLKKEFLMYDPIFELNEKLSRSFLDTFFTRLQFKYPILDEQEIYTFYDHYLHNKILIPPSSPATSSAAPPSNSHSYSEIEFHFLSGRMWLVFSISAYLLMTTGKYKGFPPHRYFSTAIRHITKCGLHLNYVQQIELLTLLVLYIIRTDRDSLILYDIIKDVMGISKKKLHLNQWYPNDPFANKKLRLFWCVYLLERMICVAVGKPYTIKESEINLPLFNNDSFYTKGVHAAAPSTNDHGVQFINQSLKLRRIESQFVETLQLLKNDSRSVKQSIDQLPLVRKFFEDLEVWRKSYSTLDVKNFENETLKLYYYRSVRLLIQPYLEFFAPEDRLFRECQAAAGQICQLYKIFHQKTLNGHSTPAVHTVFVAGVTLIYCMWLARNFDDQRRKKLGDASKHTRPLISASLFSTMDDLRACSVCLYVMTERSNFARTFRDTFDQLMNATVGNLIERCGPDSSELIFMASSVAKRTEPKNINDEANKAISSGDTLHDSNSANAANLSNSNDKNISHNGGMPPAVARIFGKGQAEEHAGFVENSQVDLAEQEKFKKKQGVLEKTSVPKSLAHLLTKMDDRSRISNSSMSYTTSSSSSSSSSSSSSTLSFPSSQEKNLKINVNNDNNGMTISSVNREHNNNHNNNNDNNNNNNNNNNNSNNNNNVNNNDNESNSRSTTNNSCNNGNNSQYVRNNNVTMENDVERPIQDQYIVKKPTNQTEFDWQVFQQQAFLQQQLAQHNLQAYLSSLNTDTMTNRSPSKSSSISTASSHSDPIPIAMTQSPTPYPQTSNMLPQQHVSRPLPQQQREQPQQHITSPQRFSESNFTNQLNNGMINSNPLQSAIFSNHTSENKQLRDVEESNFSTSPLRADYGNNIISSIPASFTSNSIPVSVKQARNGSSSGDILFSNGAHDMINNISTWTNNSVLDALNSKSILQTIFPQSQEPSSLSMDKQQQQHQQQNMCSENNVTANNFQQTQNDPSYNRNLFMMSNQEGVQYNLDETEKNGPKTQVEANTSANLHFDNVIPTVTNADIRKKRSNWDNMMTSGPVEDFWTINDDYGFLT
row,Sequence,PBM E-score
1,ATTCCCAA,-0.06
2,CAAGCAGG,0.00606
3,CTTTCGGA,0.451
4,CCACTATC,0.00626
5,GGGATGCA,-0.0857
6,CCCATAGG,-0.0984
7,GGCGGAAC,0.349
8,GTTCGGAA,0.403
9,CGAAAGTA,0.00237
10,ATACTCCG,0.487
11,TACGCGAA,-0.0238
12,AACTCCAA,-0.00212
13,ATATCCGG,0.413
14,GCTCCAAA,-0.172
15,ATCAGCGG,0.29
16,GTTTCGAA,-0.0713
17,TGGAACAA,-0.206
18,AATTCAAT,-0.026
19,CGCGGAGA,0.428
20,GACCGGTC,0.397
21,GAAACTTC,0.0593
22,AGCTCGGA,0.322
23,ATACGGAT,0.256
24,TATCGGGA,0.288
25,AAAAGAGA,-0.223
26,AAATGCCA,-0.131

row,Sequence,PBM E-score
1,GGTCTTAC,-0.0198
2,GCCAGAGA,-0.194
3,AATTCGGC,0.157
4,ACAATGGT,-0.255
5,CACCTCCC,-0.129
6,CTGTCGGA,0.404
7,ACCGGCGT,0.3
8,ATGTACTC,-0.0177
9,CCCATGGC,-0.0499
10,TCTTATCA,0.0183
11,AATATCGA,-0.0141
12,CTGAGGTC,-0.297
13,ATGCAAGA,-0.214
14,TCCGACAA,0.39
15,ACGCCGGG,0.365
16,ACTTTGCT,-0.141
17,AAAGCAGC,-0.0496
18,CACTCCAA,0.031
19,CTTCATGC,-0.0885
20,CTCCGGCC,0.455
21,GCGGAGTA,0.449
22,AGGTCCGG,0.418
23,ACGCGGAG,0.421
24,ATCACTGC,-0.0314
25,CACCGCGC,0.201
26,GCAACCAC,0.00041

row,Sequence,PBM E-score
1,GACTTGAC,-0.059
2,GGGAGCCA,-0.264
3,ATTCCCCG,0.375
4,AACGGAGC,0.309
5,GCTCCGCA,0.377
6,GGAGCAGA,0.109
7,CAGCGGAA,0.359
8,ATGCTCCA,-0.0254
9,CCGCTGCA,0.0719
10,GATCGGGA,0.227
11,AAAAGATC,-0.0655
12,GATGGCCA,-0.102
13,AAAGCGAT,0.0361
14,AGTTCCGA,0.43
15,AGGCATTA,-0.134
16,TACTTTAA,-0.122
17,GCCTCGGA,0.352
18,CAAGTCCA,-0.118
19,CCTCCGCG,0.416
20,CTGAGTTA,-0.248
21,GAATCCGA,0.368
22,CCGTTCCG,0.402
23,AACTCCGA,0.496
24,AACTCCTC,0.0657
25,AATTCTCA,-0.13
26,ACTCGGCG,0.256

row,Sequence,PBM E-score
1,GCGCATAA,-0.0332
2,CTCCGAAA,0.477
3,AGCGGAGA,0.394
4,AATGCGGA,0.396
5,GCGGGATA,0.266
6,ATGCTGCA,-0.178
7,GCTCTGGA,-0.1
8,GACCTCAA,-0.226
9,CCACTCCC,0.0826
10,AATCGGCC,0.24
11,CAACTGCA,-0.174
12,ACGGAGCC,0.385
13,CCGGGATA,0.395
14,CCGGGGGA,0.378
15,ACCGGCGC,0.351
16,AGGAACTC,0.0174
17,AATTCCGG,0.48
18,AAAGTCCT,0.226
19,GCTACAAA,-0.0551
20,CCCCGGAA,0.406
21,CGCCATAG,-0.135
22,ATTTCCGG,0.475
23,GGAACTCC,0.393
24,GCCCCCGA,0.0674
25,CCGAGAAG,0.226
26,GGTGCTAC,-0.0466

row,Sequence,PBM E-score
1,CTGGGTCC,0.0219
2,CGGTCAGA,0.0192
3,ATTCCGCA,0.356
4,CCTTCGGC,0.112
5,CTCCGCAC,0.41
6,CTACCGGA,0.348
7,CCGGAGGA,0.465
8,AGTCCGTA,0.328
9,AAAATTAT,0.214
10,GACCTGAC,-0.198
11,AATCCGCC,0.319
12,CCTACAGA,-0.256
13,GAACAGAA,-0.0459
14,GCTCCCGA,0.0641
15,AGAGTCGC,-0.14
16,CGTTCGCC,0.145
17,GGGAGTAC,0.0396
18,CAGGCCGG,0.176
19,AGCTTAAG,-0.229
20,CTGTCTGC,-0.222
21,GTCAGATA,-0.151
22,GGACGGAA,0.337
23,CCGCCTCC,0.283
24,AGCCGGCG,0.372
25,CTCGGAGA,0.449
26,GTACCGCA,0.164

row,Sequence,PBM E-score
1,GAGGAGTA,0.0495
2,ACCTACAA,-0.178
3,CGTATATA,-0.111
4,CCTCGGTA,-0.0307
5,ATTCCCGG,0.411
6,CGGAGTTC,0.494
7,ATTGGCAC,-0.247
8,GAGGAGCC,-0.0931
9,CGGAGAAA,0.477
10,AACTCCCA,0.155
11,GTGGGAAC,-0.189
12,AGGAGACC,-0.145
13,AACCGGCA,0.215
14,CCGGGGCA,0.293
15,AAGGAAGC,-0.162
16,GACGGACA,0.328
17,AACTTAGG,-0.156
18,CCCCTCGC,-0.239
19,AACCCGGG,0.319
20,AGGACCGA,0.0864
21,ACGCCGGA,0.432
22,ACTGAGAG,-0.25
23,CGAGATCA,0.013
24,AAGATTCT,-0.242
25,CAACACTC,0.133
26,ACCGGAGG,0.441

row,Sequence,PBM E-score
1,CAAATCCG,0.381
2,CATCCATA,-0.123
3,GTATGGGA,-0.174
4,CTTCGGTA,0.0846
5,AAACTCCT,0.23
6,ACGGACTC,0.304
7,GTCATGAC,0.0612
8,CACCATCA,-0.0978
9,GACCTCCA,0.0669
10,CGACTGAC,-0.171
11,CCGGAAGG,0.387
12,TCGGTCAA,0.0369
13,CATGCTGC,-0.0378
14,CATCCGAG,0.193
15,TAATTCCA,-0.0294
16,TGCCGGAA,0.435
17,CGTCCGTC,0.208
18,GATCGGAA,0.408
19,ACCTCCAA,-0.209
20,GGATCGAA,0.0293
21,CTGGAATC,-0.0172
